Source: PubChem BioAssay
Measured potencies and affinities stand elsewhere. Activity calls are given as the source filed them. The limit is not given here; nearly all actives have IC50 up to about 0.91 µM.

Target: Calcium-dependent protein kinase 4 (Plasmodium falciparum (isolate 3D7)) (UniProt Q8IBS5)
Test: PfCDPK4 kinase inhibitors, biochemical, TCAMS library (AID 1159588)
Conditions: recombinant PfCDPK4, Kinase-Glo ATP depletion luminescence

Calcium-dependent protein kinase 4 (Plasmodium falciparum (isolate 3D7)), sequence (Q8IBS5 whole entry, looked up): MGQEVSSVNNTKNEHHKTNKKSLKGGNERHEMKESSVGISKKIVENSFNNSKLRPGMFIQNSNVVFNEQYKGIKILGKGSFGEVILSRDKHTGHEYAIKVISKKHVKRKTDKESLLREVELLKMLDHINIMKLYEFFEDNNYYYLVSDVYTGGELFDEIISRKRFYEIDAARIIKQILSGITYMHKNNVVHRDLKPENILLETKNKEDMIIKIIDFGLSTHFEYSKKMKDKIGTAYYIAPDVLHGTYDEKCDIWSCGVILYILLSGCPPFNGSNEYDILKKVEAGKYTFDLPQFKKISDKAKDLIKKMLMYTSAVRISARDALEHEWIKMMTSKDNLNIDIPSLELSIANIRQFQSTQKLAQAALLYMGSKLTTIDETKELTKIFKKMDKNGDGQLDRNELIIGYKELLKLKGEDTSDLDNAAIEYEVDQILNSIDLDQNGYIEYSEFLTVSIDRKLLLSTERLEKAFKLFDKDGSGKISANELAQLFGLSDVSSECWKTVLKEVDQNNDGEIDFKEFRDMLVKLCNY

outcome, inactive:
CC(C)c1ccc(CN2CCCCC(NC(=O)c3cc(-c4ccccc4Cl)cs3)C2)cc1 (stereo not given)
Cc1cccc2[nH]c(-c3cccc(-c4cccc(CNCCCN5CCCC5=O)c4)c3)nc12
O=C(Nc1cccc(-c2cccc(-c3nc4ccccc4[nH]3)c2)c1)N[C@@H]1C[C@H]1c1ccccc1
O=C1C(c2ccccc2)=C(Nc2cc(Cl)cc(Cl)c2)c2ccccc21
O=C(NC1CC1)c1ccc(Cn2c(SCc3cccc(Cl)c3)nc3ccccc3c2=O)cc1
COc1ccc2nc(C)cc(NN=Cc3ccccc3Cl)c2c1
Clc1ccc2c(NCCNc3ccnc4cc(Cl)ccc34)ccnc2c1
O=C(Nc1cccc(CN2CCN(Cc3ccc(O)cc3)CC2)c1)c1ccc(Cl)c(Cl)c1
Cc1[nH]c(C)c(-c2ccc(CCc3ccc(N)cc3)cc2)c(=O)c1Cl
CC(CNC(=O)c1cc2c(Cl)cc(Cl)cc2[nH]1)CNc1cc(=O)c2ccccc2[nH]1 (stereo not given)
C=C[C@H]1CN(CCCCCCC)CC[C@H]1CCN(C)c1ccnc2ccc(OC)cc12
Fc1ccc2ncc(Cl)c(CCN3CCC(NCc4cc5c(cn4)OCCO5)CC3)c2c1
CC(C)(C)c1ccc(N2C(N)=NC(N)=NC2(C)C)cc1
CCN(CC(C)O)C(=O)c1ccc(-c2ccc(-c3nc4c(C)cccc4[nH]3)cc2)cc1 (stereo not given)
CN1CCC(C(=O)Nc2ccc(-c3cccc(-c4nc5ccc(C(F)(F)F)cc5[nH]4)c3)cc2)CC1
O=C1C(c2ccccc2)=C(Nc2ccc(Cl)cc2)c2ccccc21
Cc1cc(O)c(-c2cc(C(=O)Nc3cccnc3)[nH]n2)cc1C
CCCC(C)Nc1nc(C)cc(N[C@@H](CC(C)C)C(=O)NCc2ccc(C)cc2)n1 (stereo not given in full)
O=C(NC1CC1)c1cnc(N2CCCC(c3ccccc3)C2)c(Cl)c1 (stereo not given)
CCCCSc1c(CNCCCCCCNCc2ccc3ccccc3c2SCCCC)ccc2ccccc12
Cc1cccc2[nH]c(-c3ccc(-c4cccc(NC(=O)NCc5cccc(F)c5)c4)cc3)nc12
COc1ccc(CN(C)CCCSc2ccc(NC(=O)c3cccc4c(=O)cc(-c5ccccc5)[nH]c34)cc2)cc1OC
O=C(/C=C/c1ccc(Cl)c(Cl)c1)NCCCCCN1CCCN(C(=O)Nc2cccc(F)c2)CC1
NC(=O)COc1cccc2c1CCN(CCN1CCC(NC(=O)c3ccc(-c4ccc(Cl)cc4)cc3)CC1)C2
CN1CCC(NCc2cccc(-c3cccc(-c4nc5ccc(C(F)(F)F)cc5[nH]4)c3)c2)CC1
Cn1ncc2c3c(CCN4CCC(NCc5cc6c(cn5)OCCO6)CC4)c(Cl)cnc3ccc21
CC1(C)N=C(N)N=C(N)N1c1ccc2ccccc2c1
O=C(Nc1cc(Cl)ccc1O)c1ccc(Oc2ccc(C(=O)Nc3cc(Cl)ccc3O)cc2)cc1
FC(F)(F)c1cccc(CNCCCCCNCc2ccc(Cl)cc2)c1
CC(C)(C)c1ccc(CN2CCC(NC(=O)c3ccc(-c4ccccc4Cl)s3)CC2)cc1
CCc1cc2c(N)nc(N)nc2nc1-c1ccccc1
COc1ccc(CNCc2ccc(F)cc2)cc1-c1ccc(OC)c(S(=O)(=O)NCCN2CCCC2)c1
O=C(NCCc1ccc(Cl)c(Cl)c1)c1ccc(CNC(=O)c2ccc(O)c(-c3ccc(Cl)c(Cl)c3)c2)cc1
CCc1cn2c3c(cc(C(=O)N[C@@H](Cc4cc(F)cc(F)c4)[C@H](O)CNC4CC4)cc13)N(C)S(=O)(=O)CC2
O=C(NCCCCN1CC[C@@H]2c3cccc(O)c3CC[C@H]21)c1ccc(-c2ccccc2)cc1
CS(=O)(=O)c1ccc(CNCc2cccc(-c3cccc(-c4nc5ccc(F)cc5[nH]4)c3)c2)cc1
COc1cccc(CNC(=O)c2cnc(N3CCN(c4ccncc4)CC3)c(Cl)c2)c1
O=C(Cc1cnc[nH]1)Nc1ccc(-c2cccc(-c3nc4ccc(F)cc4[nH]3)c2)cc1
FC(F)(F)c1ccc2nccc(NN=Cc3ccc(Cl)cc3)c2c1
O=C(NCCCCN1CCC(c2ccc(OC(F)(F)F)cc2)CC1)c1ccc(NC(=O)c2ccc(Cl)cc2)cc1
